# According to the supplement of paper PMC10849652:
# The full data set covers some 8,800 targets. This sample favours those with a hit. About 0.5% of all pairs of compound and target were hits. A number with no mark means an inactive call.
# Experiments:
# Assay in all cases: log2 fold change, soluble protein after heating vs DMSO (PISA); higher = thermal stabilisation; K562 lysate, 10 uM; active = over 0.2 and 3.5 SD of the protein, either way, in both replicates (recomputed)
# vemurafenib = compound: CCCS(=O)(=O)Nc1ccc(F)c(C(=O)c2c[nH]c3ncc(-c4ccc(Cl)cc4)cc23)c1F [vemurafenib]
# Procedure, shortened: (§1)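 Quantification was by TMTpro 16plex LC-MS/MS with equalised channel sums, applied to the supernatant after 21,000xg for 90 min. Samples were crude K562 extract at 1 mg/mL protein in PBS pH 7.4 with 1 mM MgCl2, treated with 10 μM compound for 30 min, heated for 3 min across 48°C-58°C, pooled and brought to 0.5% NP-40 at 4°C. Values are log-two fold changes in thermal stability relative to solvent controls, from duplicates.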
# [1] = compound: CCCS(=O)(=O)Nc1ccc(F)c(C(=O)c2c[nH]c3ncc(Cl)cc23)c1F
# Procedure, shortened: as §1
# barasertib = compound: CCN(CCCOc1ccc2c(Nc3cc(CC(=O)Nc4cccc(F)c4)[nH]n3)ncnc2c1)CCOP(=O)(O)O [barasertib]
# Procedure, shortened: as §1
# [2] = compound: CC[C@@H]1C(=O)N(C)c2cnc(Nc3ccc(C(=O)NC4CCN(C)CC4)cc3OC)nc2N1C1CCCC1
# Procedure, shortened: as §1
# volasertib = compound: CC[C@@H]1C(=O)N(C)c2cnc(Nc3ccc(C(=O)N[C@H]4CC[C@H](N5CCN(CC6CC6)CC5)CC4)cc3OC)nc2N1C(C)C [volasertib]
# Procedure, shortened: as §1
# [3] = compound: CCn1c(C(=O)N(C2CC2)C2CC2)cc2c3c(ncn3C)c(Nc3cc(C)n(C)n3)nc21
# Procedure, shortened: as §1
# [4] = compound: CCn1cc(-c2ccnc3[nH]c(-c4cccc(CN(C)C)c4)cc23)c(-c2ccc(NC(=O)N(C)C)cc2)n1
# Procedure, shortened: as §1
# [5] = compound: CN1CCC(CNc2ccc3ncc(-c4cccc(OC(F)(F)F)c4)n3n2)CC1
# Procedure, shortened: as §1
# saracatinib = compound: CN1CCN(CCOc2cc(OC3CCOCC3)c3c(Nc4c(Cl)ccc5c4OCO5)ncnc3c2)CC1 [saracatinib]
# Procedure, shortened: as §1
# sotrastaurin = compound: CN1CCN(c2nc(C3=C(c4c[nH]c5ccccc45)C(=O)NC3=O)c3ccccc3n2)CC1 [sotrastaurin]
# Procedure, shortened: as §1
# UniProt Q96JC1, sequence (Q96JC1 whole entry, looked up): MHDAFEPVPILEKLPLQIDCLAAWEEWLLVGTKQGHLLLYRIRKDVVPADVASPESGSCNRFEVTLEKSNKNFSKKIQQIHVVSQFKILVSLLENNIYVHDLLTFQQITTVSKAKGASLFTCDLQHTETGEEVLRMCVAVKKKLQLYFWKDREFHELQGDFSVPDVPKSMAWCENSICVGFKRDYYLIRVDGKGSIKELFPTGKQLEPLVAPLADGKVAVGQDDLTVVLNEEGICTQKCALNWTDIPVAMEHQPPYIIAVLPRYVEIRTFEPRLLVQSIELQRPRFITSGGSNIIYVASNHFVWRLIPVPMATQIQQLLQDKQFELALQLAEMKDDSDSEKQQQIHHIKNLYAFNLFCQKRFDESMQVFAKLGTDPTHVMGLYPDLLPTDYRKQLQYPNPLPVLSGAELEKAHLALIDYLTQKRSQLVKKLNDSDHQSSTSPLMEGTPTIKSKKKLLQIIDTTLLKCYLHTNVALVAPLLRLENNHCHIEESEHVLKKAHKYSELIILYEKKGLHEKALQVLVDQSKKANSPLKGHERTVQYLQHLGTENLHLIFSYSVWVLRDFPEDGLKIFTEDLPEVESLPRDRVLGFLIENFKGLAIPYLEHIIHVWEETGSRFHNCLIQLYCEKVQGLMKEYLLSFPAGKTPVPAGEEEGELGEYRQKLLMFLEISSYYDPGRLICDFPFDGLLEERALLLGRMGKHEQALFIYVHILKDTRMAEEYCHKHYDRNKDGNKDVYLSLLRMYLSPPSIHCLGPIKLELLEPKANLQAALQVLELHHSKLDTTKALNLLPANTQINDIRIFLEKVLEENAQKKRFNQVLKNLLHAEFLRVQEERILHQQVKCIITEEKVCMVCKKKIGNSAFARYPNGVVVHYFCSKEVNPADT
# UniProt Q9NZ43, sequence (Q9NZ43 whole entry, looked up): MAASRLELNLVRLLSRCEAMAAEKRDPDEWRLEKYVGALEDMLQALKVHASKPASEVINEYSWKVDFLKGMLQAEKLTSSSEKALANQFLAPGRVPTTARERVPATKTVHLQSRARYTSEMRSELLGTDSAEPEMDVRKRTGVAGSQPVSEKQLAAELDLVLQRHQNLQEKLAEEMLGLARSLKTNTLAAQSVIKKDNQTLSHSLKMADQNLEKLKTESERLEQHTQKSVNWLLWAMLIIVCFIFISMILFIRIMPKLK
# UniProt Q86Y07, sequence (Q86Y07 whole entry, looked up): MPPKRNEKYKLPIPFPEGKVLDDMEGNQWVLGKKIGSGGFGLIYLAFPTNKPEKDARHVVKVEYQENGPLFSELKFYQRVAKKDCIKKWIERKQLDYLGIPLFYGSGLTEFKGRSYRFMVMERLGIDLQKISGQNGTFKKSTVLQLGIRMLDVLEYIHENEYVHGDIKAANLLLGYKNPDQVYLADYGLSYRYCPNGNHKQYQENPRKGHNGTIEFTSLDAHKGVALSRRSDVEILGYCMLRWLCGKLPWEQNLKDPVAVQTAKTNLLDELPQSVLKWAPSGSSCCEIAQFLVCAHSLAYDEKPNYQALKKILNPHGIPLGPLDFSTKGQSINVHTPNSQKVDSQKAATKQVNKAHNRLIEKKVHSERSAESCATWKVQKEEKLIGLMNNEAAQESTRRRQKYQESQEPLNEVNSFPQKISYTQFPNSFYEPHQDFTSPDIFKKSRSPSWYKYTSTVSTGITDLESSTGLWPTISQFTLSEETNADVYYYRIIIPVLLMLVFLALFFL
# UniProt Q9Y2X9, sequence (Q9Y2X9 whole entry, looked up): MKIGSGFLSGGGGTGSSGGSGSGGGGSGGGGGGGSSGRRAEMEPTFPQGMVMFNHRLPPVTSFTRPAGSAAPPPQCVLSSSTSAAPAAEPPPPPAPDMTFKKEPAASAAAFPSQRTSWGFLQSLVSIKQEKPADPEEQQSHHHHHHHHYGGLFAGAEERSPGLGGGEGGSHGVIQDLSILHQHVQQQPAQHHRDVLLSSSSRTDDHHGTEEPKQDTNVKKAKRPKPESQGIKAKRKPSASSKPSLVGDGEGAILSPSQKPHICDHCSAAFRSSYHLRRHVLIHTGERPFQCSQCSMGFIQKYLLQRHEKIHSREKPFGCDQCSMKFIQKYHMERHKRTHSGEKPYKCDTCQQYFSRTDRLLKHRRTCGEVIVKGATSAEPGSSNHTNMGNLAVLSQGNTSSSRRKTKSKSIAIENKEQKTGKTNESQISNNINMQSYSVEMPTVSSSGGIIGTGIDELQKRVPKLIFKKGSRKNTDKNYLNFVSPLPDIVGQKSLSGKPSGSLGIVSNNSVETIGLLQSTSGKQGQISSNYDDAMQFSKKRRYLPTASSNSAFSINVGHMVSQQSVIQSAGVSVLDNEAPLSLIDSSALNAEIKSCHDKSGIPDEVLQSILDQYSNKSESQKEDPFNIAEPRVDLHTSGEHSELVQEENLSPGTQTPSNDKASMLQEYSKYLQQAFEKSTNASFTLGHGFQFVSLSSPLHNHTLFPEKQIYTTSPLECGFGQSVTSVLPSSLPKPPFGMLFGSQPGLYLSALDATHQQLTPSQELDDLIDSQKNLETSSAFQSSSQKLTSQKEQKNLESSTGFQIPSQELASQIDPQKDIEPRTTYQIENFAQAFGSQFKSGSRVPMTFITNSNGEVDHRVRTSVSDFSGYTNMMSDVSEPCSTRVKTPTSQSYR
# UniProt Q7Z739, sequence (Q7Z739 whole entry, looked up): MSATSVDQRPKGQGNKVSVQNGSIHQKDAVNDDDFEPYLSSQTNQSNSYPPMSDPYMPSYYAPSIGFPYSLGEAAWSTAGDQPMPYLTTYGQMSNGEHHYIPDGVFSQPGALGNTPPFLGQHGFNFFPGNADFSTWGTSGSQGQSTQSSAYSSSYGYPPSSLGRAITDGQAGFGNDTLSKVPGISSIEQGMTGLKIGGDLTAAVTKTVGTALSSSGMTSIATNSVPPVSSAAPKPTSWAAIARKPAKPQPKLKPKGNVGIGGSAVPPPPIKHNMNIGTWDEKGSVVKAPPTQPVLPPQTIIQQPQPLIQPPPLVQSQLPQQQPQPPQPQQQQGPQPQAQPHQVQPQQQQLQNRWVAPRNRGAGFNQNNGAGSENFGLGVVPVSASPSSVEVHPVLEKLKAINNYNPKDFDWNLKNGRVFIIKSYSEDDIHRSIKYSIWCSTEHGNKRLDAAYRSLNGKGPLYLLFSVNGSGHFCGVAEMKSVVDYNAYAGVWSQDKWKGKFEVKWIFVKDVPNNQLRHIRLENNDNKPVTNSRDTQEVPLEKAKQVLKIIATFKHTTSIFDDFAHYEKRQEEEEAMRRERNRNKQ
# UniProt O00258, sequence (O00258 whole entry, looked up): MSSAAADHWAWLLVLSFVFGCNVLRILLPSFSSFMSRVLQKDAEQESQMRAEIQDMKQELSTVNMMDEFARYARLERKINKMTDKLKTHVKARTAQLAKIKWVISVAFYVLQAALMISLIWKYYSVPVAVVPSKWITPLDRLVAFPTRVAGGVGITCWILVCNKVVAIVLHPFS
# UniProt Q8TAA9, sequence (Q8TAA9 whole entry, looked up): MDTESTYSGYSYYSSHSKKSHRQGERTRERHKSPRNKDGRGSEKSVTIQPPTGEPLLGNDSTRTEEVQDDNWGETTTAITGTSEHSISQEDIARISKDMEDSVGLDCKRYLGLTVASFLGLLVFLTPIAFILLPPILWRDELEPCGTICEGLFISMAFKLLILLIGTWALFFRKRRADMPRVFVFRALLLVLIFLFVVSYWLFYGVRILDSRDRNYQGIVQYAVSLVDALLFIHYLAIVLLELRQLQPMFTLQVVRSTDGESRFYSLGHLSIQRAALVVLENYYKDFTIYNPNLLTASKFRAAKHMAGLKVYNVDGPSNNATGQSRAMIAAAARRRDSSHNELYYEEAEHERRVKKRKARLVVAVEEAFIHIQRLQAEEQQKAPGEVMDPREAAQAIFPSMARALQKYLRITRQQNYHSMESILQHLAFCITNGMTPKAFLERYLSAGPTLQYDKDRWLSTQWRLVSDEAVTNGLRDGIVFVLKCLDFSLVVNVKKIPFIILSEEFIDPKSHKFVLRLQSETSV
# UniProt Q9H6R7, sequence (Q9H6R7 whole entry, looked up): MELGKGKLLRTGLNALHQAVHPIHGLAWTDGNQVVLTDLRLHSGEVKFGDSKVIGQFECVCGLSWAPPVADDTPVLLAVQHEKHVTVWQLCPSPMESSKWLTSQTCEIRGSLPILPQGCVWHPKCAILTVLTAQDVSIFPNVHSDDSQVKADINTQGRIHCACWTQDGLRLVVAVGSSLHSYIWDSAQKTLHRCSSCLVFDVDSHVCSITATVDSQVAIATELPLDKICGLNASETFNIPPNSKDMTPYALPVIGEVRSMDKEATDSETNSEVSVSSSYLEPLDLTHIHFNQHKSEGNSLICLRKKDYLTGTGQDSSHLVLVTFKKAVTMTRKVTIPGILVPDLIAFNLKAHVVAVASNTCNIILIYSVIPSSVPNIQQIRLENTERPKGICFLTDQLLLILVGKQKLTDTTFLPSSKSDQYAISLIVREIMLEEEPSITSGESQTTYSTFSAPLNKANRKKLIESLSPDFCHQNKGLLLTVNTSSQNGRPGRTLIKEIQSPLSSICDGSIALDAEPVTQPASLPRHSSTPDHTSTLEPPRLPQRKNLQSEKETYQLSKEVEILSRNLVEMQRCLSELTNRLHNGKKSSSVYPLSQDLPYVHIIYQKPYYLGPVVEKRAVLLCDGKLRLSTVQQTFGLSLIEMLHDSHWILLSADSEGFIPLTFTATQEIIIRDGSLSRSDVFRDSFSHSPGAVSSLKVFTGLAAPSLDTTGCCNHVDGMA
# UniProt Q15906, sequence (Q15906 whole entry, looked up): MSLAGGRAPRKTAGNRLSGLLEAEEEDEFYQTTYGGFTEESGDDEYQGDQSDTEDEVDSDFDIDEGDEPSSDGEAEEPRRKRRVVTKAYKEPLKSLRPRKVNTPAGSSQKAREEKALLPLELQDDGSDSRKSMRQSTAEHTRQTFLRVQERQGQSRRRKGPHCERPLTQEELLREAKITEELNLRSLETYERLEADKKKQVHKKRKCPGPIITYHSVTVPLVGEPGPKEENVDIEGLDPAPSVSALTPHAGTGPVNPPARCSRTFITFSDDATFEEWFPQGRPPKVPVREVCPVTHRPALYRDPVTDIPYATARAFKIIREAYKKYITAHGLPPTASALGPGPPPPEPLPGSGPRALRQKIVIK
Target,log2 fold change (vemurafenib),log2 fold change [1],log2 fold change (barasertib),log2 fold change [2],log2 fold change (volasertib),log2 fold change [3],log2 fold change [4],log2 fold change [5],log2 fold change (saracatinib),log2 fold change (sotrastaurin)
VANGL1 (UniProt Q8TAA9),-0.075,0.023,0.101,0.004,-0.009,0.105,-0.088,0.058,0.044,0.125
YTHDF3 (UniProt Q7Z739),-0.019,0.002,0.119,0.058,-0.071,0.168,-0.041,0.01,0.076,-0.083
VPS13C (UniProt Q709C8),0.018,0.028,0.12,0.112,-0.017,-0.01,0,0.02,0.028,0.026
WDCP (UniProt Q9H6R7),-0.004,0.033,0.032,0.031,-0.019,-0.04,0.003,0.01,-0.011,0.039
VAV3 isoform 4 (UniProt Q9UKW4),0.059,-0.004,0.049,-0.001,-0.017,-0.291,-0.512,0.177,-0.15,0.001
USE1 (UniProt Q9NZ43),-0.071,-0.049,0.021,0.036,0.04,0.093,0.002,-0.103,-0.02,0.017
USP16 (UniProt Q9Y5T5),0.038,0.005,0.016,-0.009,-0.011,0.01,0.039,-0.045,0.054,0.013
ZHX1 (UniProt Q9UKY1),-0.058,0.057,0.059,0.144,-0.079,-0.056,-0.603 (active),0.526 (active),0.011,0.029
ZC3H13 (UniProt Q5T200),-0.027,-0.037,-0.045,0.036,-0.013,-0.031,0.033,0,-0.046,0.222
YWHAQ (UniProt P27348),-0.029,0.009,-0.023,0.025,0.023,-0.003,0.625 (active),-0.092,-0.012,-0.047
VPS11 (UniProt Q9H270),-0.002,0.034,0.013,-0.033,-0.038,0.015,-0.051,-0.007,0.039,0.019
VPS4A (UniProt Q9UN37),0.096,-0.006,0.014,-0.063,-0.09,0.054,-0.12,-0.036,0.027,0.056
VPS39 (UniProt Q96JC1),-0.034,0.014,0.022,-0.029,-0.045,0.001,0.73 (active),-0.151,0.018,-0.008
ZNF217 (UniProt O75362),0.043,0.019,0.047,0.099,-0.021,-0.028,-0.021,0.076,0.013,0.052
ZMYM2 (UniProt Q9UBW7),0.004,0.101,-0.016,-0.034,-0.253,-0.119,0.025,-0.196,0.018,-0.008
WIPI2 (UniProt Q9Y4P8),-0.028,0.012,-0.06,-0.073,-0.022,0.002,-0.108,0.09,0.01,-0.002
WRB (UniProt O00258),0.086,0.077,0.098,-0.011,0.015,-0.148,-0.176,0.068,-0.147,0.013
UNC13D (UniProt Q70J99),0.039,0.027,0.024,-0.073,-0.083,0.012,0.026,-0.015,0.05,-0.022
YDJC (UniProt A8MPS7),-0.022,0.006,0.017,0.01,-0.038,-0.063,0.012,0.055,0.024,0.008
VRK2 (UniProt Q86Y07),0.113,0.148,0.048,-0.032,-0.008,0.01,-0.104,0.182,-0.022,0.151

Target,log2 fold change (vemurafenib),log2 fold change [1],log2 fold change (barasertib),log2 fold change [2],log2 fold change (volasertib),log2 fold change [3],log2 fold change [4],log2 fold change [5],log2 fold change (saracatinib),log2 fold change (sotrastaurin)
VPS18 (UniProt Q9P253),0.037,0.014,0,0,-0.083,0.046,-0.048,-0.04,-0.012,0.02
WDR20 isoform 7 (UniProt Q8TBZ3),0.047,0,0.087,0.054,-0.039,-0.017,0.039,-0.039,0.065,-0.036
XPO6 (UniProt Q96QU8),0.033,0.013,0.062,-0.03,-0.058,-0.049,0.448,0.071,-0.007,0
WDR41 (UniProt Q9HAD4),-0.018,0.036,-0.07,0.089,0.005,0.053,-0.032,0.053,0.017,0.043
YLPM1 (UniProt P49750),0.062,0.005,0.032,0.069,-0.019,-0.018,0.165,-0.085,0.033,0.012
ZMYND8 isoform 19 (UniProt Q9ULU4),0.061,0.071,0.012,0.016,-0.025,-0.015,-0.127,0.037,-0.01,0.019
WDR36 (UniProt Q8NI36),0.014,0.018,0.011,-0.058,-0.022,0.034,0.012,-0.076,-0.015,0.044
VPS35L (UniProt Q7Z3J2),0.016,0.002,0.001,-0.072,-0.047,-0.004,-0.02,-0.005,0.004,0.046
YES1 (UniProt P07947),0.068,0.088,0.334,-0.086,-0.205,-0.106,-0.146,-0.007,0.331,-0.084
ZNF598 isoform 3 (UniProt Q86UK7),0.022,0.036,0.019,0.067,-0.032,0.017,-0.011,0.001,-0.008,0.014
XPNPEP1 isoform 3 (UniProt Q9NQW7),0.001,0.015,0.008,-0.044,-0.054,0.014,-0.022,0.019,-0.001,-0.016
ZNF451 (UniProt Q9Y4E5),-0.013,0.02,0.019,0.066,-0.063,-0.022,-0.047,-0.048,0.039,0.002
UTP18 (UniProt Q9Y5J1),-0.011,0.067,-0.036,0.057,-0.069,0.024,-0.004,-0.042,0.031,0.012
WDHD1 (UniProt O75717),-0.03,0.022,-0.02,-0.011,-0.026,-0.001,0.078,-0.066,0.024,0.003
VHL (UniProt P40337),0.027,,-0.005,-0.065,,-0.054,0.11,-0.086,0.019,-0.038
ZNF281 (UniProt Q9Y2X9),,,,,,0.011,,,-0.069,0.028
WAC isoform 5 (UniProt Q9BTA9),,,,,,0.047,,,-0.078,
WIPI1 (UniProt Q5MNZ9),,0.044,0.04,0.119,-0.014,-0.043,-0.079,0.022,0.025,-0.074
ZNF346 (UniProt Q9UL40),,0.007,0.013,0.029,-0.047,-0.018,0.017,-0.051,0.001,0.011
ZC3HC1 (UniProt Q86WB0),-0.006,0.027,-0.029,-0.036,0.015,0.008,0.253 (active),-0.075,-0.03,-0.022

Target,log2 fold change (vemurafenib),log2 fold change [1],log2 fold change (barasertib),log2 fold change [2],log2 fold change (volasertib),log2 fold change [3],log2 fold change [4],log2 fold change [5],log2 fold change (saracatinib),log2 fold change (sotrastaurin)
ULK3 isoform 4 (UniProt Q6PHR2),0.022,-0.042,0.001,-0.196,-0.139,,-0.634 (active),-0.285,0.18,-0.077
YBEY (UniProt P58557),-0.119,,,-0.054,,,,,-0.058,
ZNF652 (UniProt Q9Y2D9),,,,,,,,,,-0.034
WIPI2 isoform 6 (UniProt Q9Y4P8),,,0.04,,,,-0.24,-0.016,,
UTRN isoform 2 (UniProt P46939),,,-0.019,-0.318,,,0.148,-0.003,,
ZNF146 (UniProt Q15072),,,,,,,,,0.247,
ZSCAN26 (UniProt Q16670),,,,,,,,,,-0.239
VASN (UniProt Q6EMK4),,,,0.046,,0.023,,,0.065,
ZKSCAN8 (UniProt Q15776),0.049,-0.173,,-0.019,-0.17,-0.001,,,0.028,0.027
XPOT (UniProt F5GYW6),,-0.204,,,-0.112,,,,,
WEE1 (UniProt P30291),0.029,0.056,0.015,-0.25,-0.032,-0.077,,,-0.016,-0.1
UNC13A (UniProt Q9UPW8),,,,,,,-1.79 (active),0.531,,
WAS (UniProt P42768),,,0.046,0.043,,,0.007,0.019,-0.136,
ZBTB40 (UniProt Q9NUA8),0.06,-0.076,,,0.029,-0.014,-0.127,0.095,-0.017,-0.012
ZNF644 (UniProt Q9H582),0.027,,0.045,0.047,,-0.136,-0.05,-0.023,-0.086,0.013
UNKL (UniProt E9PDK2),-0.118,,0.047,-0.075,,,,,0.002,-0.05
URGCP (UniProt Q8TCY9),0.191,,-0.023,,,-0.069,,,0,
VPS72 (UniProt Q15906),0.054,-0.139,,-0.009,0.162,0.021,0.056,0.078,0.04,0.024
ZSWIM8 isoform 4 (UniProt A7E2V4),-0.173,,0.22,0.039,,0.038,-0.094,-0.071,0.018,0.039
ZFYVE19 isoform 3 (UniProt Q96K21),,0.048,-0.037,,-0.231,,,,,
